Here are results for 54 molecules from PubChem BioAssay AID720641 (ICCB-Longwood Screening Facility, Harvard Medical School, 2013).

Molecules are shown by their SMILES. About 900 (0.53%) of roughly 170,000 compounds were called active.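 Rule for the calls: active = relative growth at most 50% at the other temperature and 20+ points below 30 °C, or under 10% at both; inactive = the rest, inconclusive results apart.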 The entries come from a sample that favours actives as a whole.

The experiment in a line: S. aureus growth inhibition at 42 and 30 °C, primary screen, LtaS inhibitor project, RN4220, two temperatures (AID 720641). The conditions noted are these: OD600, 20 h, 42 °C, stronger effect = lower value.

For `COc1cc(C2C(C(=O)Nc3ccccn3)=C(C)NC3=C2C(=O)CCC3)cc(OC)c1OC` (stereo not drawn), the relative growth is 98.5% (inactive). Besides, the relative growth (measured here: growth at 30 °C) was found to be 93.4%.
For `CCOC(=O)c1cnc(SCSc2nc3ccccc3s2)nc1N`, in that order: 86.4% (inactive) and 87%.
For `O=C(CN1C(=O)/C(=C/c2ccccc2)Sc2ccccc21)N1CCCC1`, in that order: 109% (inactive) and 98.3%.
In the case of `COc1ccc2c(c1)NC(c1ccccc1)c1cccn1-2` (stereo not drawn), the relative growth is 69.2% (inactive). Moreover, the relative growth (measured here: growth at 30 °C) was found to be 62.6%.
For `O=C(Nc1ccccc1)Nc1ccc(Cl)c(Cl)c1`, in that order: 2.14% (active) and 2.42%.
For `CC1=Nc2c(ccc3cccnc23)C1(C)C`, the relative growth is 3.05% (active). Besides, the relative growth (measured here: growth at 30 °C) is 2.08%.
For `Cc1ccccc1OCC(=O)Nc1cc(Sc2ccccn2)cc(S(=O)(=O)c2ccccc2)c1`, in that order: 103% (inactive) and 88.5%.
For `COc1ccccc1CN=C(C)c1ccccc1O`, in that order: 101% (inactive) and 99.1%.
Consider `O=C(Sc1nc(-c2ccccc2)c(-c2ccccc2)[nH]1)c1cccs1`, for which the relative growth is 84.6% (inactive). Further, the relative growth (measured here: growth at 30 °C) worked out at 74.2%.
For `CC(C)Oc1ccc(C(=O)Nc2ccnn2C2CCCCC2)cc1`, in that order: 105% (inactive) and 98.1%.
As to `O=C(CSc1ccccn1)Nc1cc(C(F)(F)F)cc(C(F)(F)F)c1`, the relative growth was 112% (inactive). Further, the relative growth (measured here: growth at 30 °C) was 86.3%.
Take `COCCn1c(SC)nc2c(c1=O)SCC2`: the relative growth is 96% (inactive). Further, the relative growth (measured here: growth at 30 °C) was found to be 94.8%.
For `Cc1cccc(Nc2cc(C)nc(-n3nc(C)cc3C)n2)c1`, in that order: -0.22% (active) and -0.24%.
Regarding `Cc1ccc(-c2cc(C(=O)Oc3ccccc3Cl)no2)cc1C`, the relative growth is 0.23% (active). Besides, for the setting “measured here: growth at 30 °C”, the relative growth is -0.03%.
For `Cc1cc(C)c(NC(=O)CSC2=NN3CCCC(=O)N=C3S2)c(C)c1`, in that order: 95% (inactive) and 89%.
For `Cc1ccccc1OCc1nc(C#N)c(NC(C)c2ccccc2)o1` (stereo not drawn), in that order: 82.4% (inactive) and 79.9%.
For `CC(NCc1ccc(OC(F)F)cc1OC(F)F)c1ccc(-n2ccnc2)cc1` (stereo not drawn), in that order: 101% (inactive) and 92.4%.
As to `COc1cc(NC(=O)c2cc3ccc4cccnc4c3[nH]2)cc(OC)c1OC`, the relative growth is 90.5% (inactive). The relative growth (measured here: growth at 30 °C) came to 89.8%.
For `NC(=O)c1oc2ccccc2c1NC(=O)Cc1ccc(Cl)cc1`, in that order: 89.8% (inactive) and 77.5%.
Consider `COc1ccc(OCCN2C(=O)c3ccccc3S2(=O)=O)cc1`, for which the relative growth was 102% (inactive). Moreover, where the note is “measured here: growth at 30 °C”, the relative growth came to 95%.
For `O=C(Cn1cc(C(F)(F)F)cc(Cl)c1=O)Nc1ncccn1`, in that order: 94.1% (inactive) and 94.7%.
For `CC1Cc2ccccc2N1c1ccc2ccccc2n1` (stereo not drawn), in that order: 94.3% (inactive) and 99.6%.
For `FC(F)(F)c1cc(-c2ccc(Br)cc2)n[nH]1`, in that order: 8.64% (active) and 4.24%.
Regarding `Cc1c2cn[nH]c(=O)c2c(C)n1Cc1ccccc1`, the relative growth was 88.3% (inactive). Moreover, for the setting “measured here: growth at 30 °C”, the relative growth was found to be 75.2%.
In the case of `Cc1cc(N2CCCCC2)nc2ccc(NC(=O)CCC(=O)N3CCC(C)CC3)cc12`, the relative growth is 78.9% (inactive). Also, the relative growth (measured here: growth at 30 °C) was 78.2%.
For `CCC(CC)NCc1ccc(OC)c(C)c1OC`, in that order: 74.7% (inactive) and 81.6%.
For `COCC(C)NC(=O)Nc1c[nH]c2ccccc12` (stereo not drawn), in that order: 78.5% (inactive) and 50.9%.
For `CCCCN(CC)S(=O)(=O)c1ccc(C(=O)Nc2nnc(-c3ccc(Cl)s3)o2)cc1`, in that order: 0.22% (active) and 0.29%.
As to `CC(=O)N1CC(C(=O)Nc2cccc(-c3nnc4n3CCCCC4)c2)Oc2ccccc21` (stereo not drawn), the relative growth is 78.4% (inactive). Under “measured here: growth at 30 °C”, the relative growth came out at 92.9%.
For `O=C(Oc1ccc2oc(=O)sc2c1)c1ccccc1`, in that order: 92.5% (inactive) and 94%.
On to `CCCOc1c(Br)cc(C(=O)O)cc1OC`, for which the relative growth was 90.2% (inactive). The relative growth (measured here: growth at 30 °C) came to 101%.
Turning to `Cc1oc2c(c1C(=O)NC(C)c1ccccc1)C(=O)c1ccccc1C2=O` (stereo not drawn), the relative growth was 9.3% (active). Besides, the relative growth (measured here: growth at 30 °C) is 14%.
For `COCCNC(=O)c1cc(-c2cccc(Cl)c2)on1`, in that order: 92.5% (inactive) and 110%.
For `COc1ccc(N=C2SCCCN2C(=O)C2CCCC2)cc1OC`, in that order: 94.4% (inactive) and 86%.
For `CCc1ccc(NC(=O)Nc2ccccc2)cc1`, in that order: 93.4% (inactive) and 96.9%.
On to `Cc1cc(NC(=O)c2cc3ccc4cccnc4c3[nH]2)no1`, for which the relative growth was 108% (inactive). The relative growth (measured here: growth at 30 °C) came out at 92.6%.
Turning to `Cn1c(NCc2ccccc2)nc2ccccc21`, the relative growth was 105% (inactive). In addition, under “measured here: growth at 30 °C”, the relative growth amounted to 64.6%.
For `CC(C)NC(=O)COc1ccc(-c2nn(C)c(=O)c3ccccc23)cc1`, in that order: 92.3% (inactive) and 86.8%.
For `CO/N=C(/C(=O)N[C@@H]1C(=O)N2C(C(=O)O)=C(CSc3nc(=O)c(O)nn3C)CS[C@H]12)c1csc(N)n1`, in that order: -0.87% (active) and -0.54%.
As for `Cc1cc(C)c(NC(=O)C2CC3c4ccccc4C2C2C=CC=CC32)c(C)c1` (stereo not drawn), the relative growth was 123% (inactive). In addition, the relative growth (measured here: growth at 30 °C) was determined as 88.2%.
For `CC(=O)Nc1ccc2nc3c(cc2c1)[nH]c1ccccc13`, in that order: 114% (inactive) and 93.5%.
For `CC(C)(C)C(=O)OCC(=O)Nc1ccccc1`, in that order: 124% (inactive) and 92.1%.
For the molecule `O=C(OCCN1CCCCC1)c1cccc(COc2ccc3ccccc3c2)c1`, the relative growth was 102% (inactive). Moreover, the relative growth (measured here: growth at 30 °C) is 83%.
For `NC(=O)c1ncoc1-c1cccc(Cl)c1`, in that order: 108% (inactive) and 76%.
For `COC(=O)c1ccccc1NC(=O)CSc1ccccn1`, in that order: 93.1% (inactive) and 93.2%.
For `CCOC(=O)N1CCC(N2Cc3cccc(C(=O)NC4CCN(Cc5ccccc5)CC4)c3C2=O)CC1`, in that order: 92.7% (inactive) and 86.6%.
As to `Oc1ccc(-n2cccc2)cc1`, the relative growth is 84.2% (inactive). Moreover, the relative growth (measured here: growth at 30 °C) worked out at 92.9%.
For `CCCCCc1c(C)nc(-c2ccccn2)[nH]c1=O`, in that order: 1.74% (active) and 1.83%.
For `CC(=O)Oc1ccc(OC(C)=O)c2c1C1C=CC2CC1`, in that order: 105% (inactive) and 99.4%.
For `N#C/C(=C\c1ccccc1F)c1ccccc1`, in that order: 110% (inactive) and 92.3%.
Take `O=C(Nc1cccc(-c2nc3ccccc3o2)c1)c1cccc(OCc2ccccc2)c1`: the relative growth is 124% (inactive). Further, under “measured here: growth at 30 °C”, the relative growth was 93.3%.
For `CC(Sc1ncnc2ccccc12)C(=O)Nc1cccc(C(F)(F)F)c1` (stereo not drawn), in that order: 115% (inactive) and 80.8%.
For `COCCNc1ncnc2c1sc1nc(N3CCOCC3)c3c(c12)CCC3`, in that order: 111% (inactive) and 88.7%.
`O=C(NCC12CC3CC(CC(C3)C1)C2)c1cc(-c2ccccc2O)no1`: the relative growth was 105% (inactive). Moreover, under “measured here: growth at 30 °C”, the relative growth is 101%.
